Shown are actives, neighbours in structure and some others; about 3.9% of the full set was active somewhere.
UBC9 SUMO inh: inhibitors of in vitro SUMOylation cascade, primary screen, biochemical, HTRF, uHTS; hit rate 0.36% among 290,000; HTRF SUMOylation assay, SAE1/SAE2 + UBC9; inhibition, % at 35 µM; in the data active means inhibition above about 50%, passing the limit was not always enough; inconclusive means no clear call, values can overlap the other calls
Target sequence (P63279 whole entry, looked up): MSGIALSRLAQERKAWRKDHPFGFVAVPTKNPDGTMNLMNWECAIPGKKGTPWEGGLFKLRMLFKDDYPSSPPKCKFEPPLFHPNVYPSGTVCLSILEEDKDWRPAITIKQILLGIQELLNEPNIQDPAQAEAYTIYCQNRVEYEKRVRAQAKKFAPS
NTR1 ag: agonists of human NTR1, primary screen, imaging, U2OS cells, beta-arrestin-GFP, high content; NTR1-U2OS beta-arrestin-GFP spot imaging, agonist mode; AID 493036, 2011; hit rate 0.17% among 330,000; Neurotensin receptor type 1 (Homo sapiens), P30989; activation, % at 20 µM;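 active means activation at or above 40% of the spot to cytoplasm intensity ratio, with at least 20 cells analyzed; inconclusive means wells under 20 cells, flagged as cytotoxic or low count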;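 further: 0% = DMSO without peptide and 100% = 100 nM NTR1 peptide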
Target sequence (P30989 whole entry, looked up): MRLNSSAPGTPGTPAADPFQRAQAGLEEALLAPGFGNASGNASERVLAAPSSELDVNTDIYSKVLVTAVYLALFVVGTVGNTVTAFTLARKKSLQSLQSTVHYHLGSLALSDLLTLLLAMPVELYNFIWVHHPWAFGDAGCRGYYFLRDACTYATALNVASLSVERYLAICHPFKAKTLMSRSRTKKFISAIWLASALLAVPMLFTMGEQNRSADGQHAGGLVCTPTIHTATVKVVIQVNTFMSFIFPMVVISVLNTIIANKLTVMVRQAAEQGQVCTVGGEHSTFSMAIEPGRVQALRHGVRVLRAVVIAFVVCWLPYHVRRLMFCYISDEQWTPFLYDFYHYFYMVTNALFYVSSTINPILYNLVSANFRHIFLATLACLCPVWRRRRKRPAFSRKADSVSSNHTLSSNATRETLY
ALR inh: inhibitors of human ALR sulfhydryl oxidase, primary screen, biochemical, H2O2 detection, HRP-luminol luminescence, single point | inhibition, % (test concentration not listed) | AID 485317, 2010 | purified ALR, DTT oxidation | hit rate 3.8% among 290,000;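 active means mean replicate inhibition above about 79%, with every replicate also reaching it, limit read from the data; inconclusive means only one of the two criteria met; inactive means mean below limit and not every replicate reaching it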
Cardio protect: cardioprotection against H2O2-induced cell death, primary screen, uHTS, H9c2 cells, ATPLite luminescence. H9c2 cardiomyocytes, H2O2 injury protection, 2 h. protection from H2O2 cell death, % at 20 µM. hit rate 0.63% among 360,000. AID 588492, 2011;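 active means compounds giving at least 50% protection of heart cells from peroxide-induced death in the single-dose screen, raw or plate-pattern-corrected value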;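 further: 0% = DMSO wells with peroxide and 100% = DMSO wells without peroxide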
An asterisk follows results filed as active; u = inconclusive; x = not tested or not shown.

SMILES | UBC9 SUMO inh | NTR1 ag | ALR inh | Cardio protect
CCOC(=O)C1CCCN(Cc2c(F)cccc2Cl)C1 (stereo not given) | 0 | 2 | 99* | 0
Cc1c(Cl)cccc1Nc1n[nH]c(=S)s1 | x | x | x | 7
O=S(=O)(CS(=O)(=O)c1ccc(Cl)cc1)c1ccc(Cl)cc1 | 8 | -1 | -2 | -2
Cc1cc(Sc2ncnc(N)c2[N+](=O)[O-])ncn1 | 5 | -1 | 46 | -26
Nc1ccccc1SC(CC(=O)c1ccccc1)c1ccc([N+](=O)[O-])cc1 (stereo not given) | x | x | x | -22
Cc1ccc(N2C(=O)CSC2c2cccnc2)c(Cl)c1 (stereo not given) | 20 | -1 | x | 2
CC(=O)c1ccc(C(=O)NC2CCCN(Cc3ccccc3F)C2)s1 (stereo not given) | 16 | 1 | 1 | -3
CCOc1ccc(/C(O)=C2/C(=O)C(=O)N(c3nc(C)c(C)s3)C2c2ccco2)cc1 (stereo not given) | 29 | 2 | 0 | -1
O=C(Nc1ccccc1N1CCCC1)C1CCN(C(=O)c2ccc(F)cc2)CC1 | x | 0 | 98* | -2
CCn1c(CCNC(=O)c2ccc(F)cc2)nc2ccccc21 | 7 | 0 | x | 3
O=C(N/N=C1/CCSC1)c1cc(Br)ccc1O | 6 | 2 | 93* | 4
CC1CCc2sc(C(=O)OC(C)C(=O)Nc3ncc(Cl)cc3Cl)cc2C1 (stereo not given) | 4 | 0 | 4 | x
Cc1ccc(N2C(=O)CC(NNC(=O)c3cccc(S(=O)(=O)N4CCCC4)c3)C2=O)cc1 (stereo not given) | 19 | 2 | 95* | -1
Cc1c(C#N)c(N)nc2c3c(sc12)NC(=O)CC3c1ccc(F)cc1 (stereo not given) | -1 | 1 | -4 | 37
Cc1cccc(NC(=O)/C(C#N)=C/c2ccccc2Cl)n1 | -2 | -1 | 12 | -1
CCOC(=O)N1CCN(C(=O)CCCCCn2c(=S)[nH]c3ccsc3c2=O)CC1 | -6 | 1 | 93* | 3
CSc1ncccc1C(=O)OCC(=O)N(C)Cc1ccc(C)cc1 | x | x | x | 4
COC(=O)CNc1c(-c2ccccc2)nc2ccc(Br)cn12 | -4 | -1 | 99* | -7
COc1ccc(S(=O)(=O)N2CC(O)CC2C(=O)OCc2nc3sc(C)c(C)c3c(=O)[nH]2)cc1 (stereo not given) | 11 | 2 | -37 | 79*
Cc1ccc(N2CCN(CC(O)COc3ccccc3)CC2)cc1 (stereo not given) | -1 | 0 | 95* | 2
O=C(/C=C/c1cccc([N+](=O)[O-])c1)NCCSCc1c(Cl)cccc1Cl | -4 | 0 | -1 | -2
Cc1ccc(-c2nc(CS(=O)CC(=O)NCCN(CC(C)C)CC(C)C)c(C)o2)cc1 (stereo not given) | 26 | 2 | 99* | 7
CC(=O)N1CCN(c2ccc(NCc3cccs3)cc2)CC1 | 10 | -2 | 99* | 5
CCn1nc(C)c(CNC(=O)Nc2ccccc2C(=O)OC)c1C | 5 | -2 | 96* | -3
COc1ccc(-c2cc([N+](=O)[O-])ccc2OCC(=O)N(C)CC(=O)Nc2ccc(C)cc2)cc1 | x | 17 | x | -4
SMILES | UBC9 SUMO inh | NTR1 ag | ALR inh | Cardio protect
COc1cccc(CNC(=O)CCNC(=O)N2CCn3c2nc2ccccc23)c1 | 4 | 2 | 98* | -5
COc1ccc(N=c2oc3c(OC)cccc3cc2C(=O)NCc2ccco2)cc1OC | 1 | 8 | -13 | 52*
CCCCNC(=O)N(O)C1N(CCCC)C(=O)N(CC(=O)OC)C1(C)C (stereo not given) | 23 | 0 | -9 | 0
Cc1ccc(/C=C/C(=O)NC2CCCCCCC2)o1 | 6 | 4 | 99* | -13
CCCCCn1c(SCC(=O)CC(=O)OCC)nc2cc(C(=O)N3CCC(C(N)=O)CC3)ccc2c1=O | 4 | 3 | 91* | 15
O=C(O)c1cccc(Cn2c(Cl)c(/C=N/NC(=O)c3ccccc3Cl)sc2=O)c1 | 3 | 1 | 28 | 12
CN(C)CCCN1c2ccccc2Sc2ccc(Cl)cc21 | 18 | 4 | 98* | 27
CCN(C(=O)COC(=O)c1ccc(N2C(=O)c3ccccc3C2=O)cc1)C1CCS(=O)(=O)C1 (stereo not given) | -3 | 0 | 2 | -4
O=C(N/N=C/c1ccc(N2CCOCC2)cc1)c1ccc(NS(=O)(=O)c2cccs2)cc1 | 2 | 0 | 17 | -2
O=c1/c(=C/c2ccc([N+](=O)[O-])cc2)sc2n1CCCN=2 | -13 | 0 | -3 | -13
C=CCn1c(-c2cccc(OCC)c2)n[nH]c1=S | -1 | -2 | 48 | -1
CSc1ccc(/C=C/C(=O)c2ccc(NC(=O)C(C)C)cc2)cc1 | 29 | -1 | 5 | 2
CC(C)(C)N1C(=O)c2ccc(C(=O)Nc3nccs3)cc2C1=O | -34 | 2 | 4 | 0
O=C(c1ccoc1)N1CCCC(N2CCN(c3cccc(Cl)c3)CC2)C1 (stereo not given) | 10 | 0 | 93* | -4
CCOc1cc(/C=C2\SC(=S)N(NS(=O)(=O)c3ccc(C)cc3)C2=O)ccc1O | x | 0 | 99* | 3
CN(CC(=O)Nc1ccc(S(N)(=O)=O)cc1)Cc1ccccc1F | 30 | 1 | -2 | 5
Cc1ncc(CO)c(CNc2ccc(-c3nc4ccccc4[nH]3)cc2)c1O | -8 | -1 | 98* | -11
CCOc1ccc(-c2nc(CSCC(=O)NCCCN3CCCC3=O)c(C)o2)cc1 | x | 1 | 99* | 0
Nc1ccc2nc(Cc3ccccc3)[nH]c2c1 | 20 | 4 | 100* | 0
COc1ccc(C(=O)Nc2ccc(-c3nnn(CC(=O)NCc4ccco4)n3)cc2)cc1 | 61* | -1 | 2 | -2
C[C@@H]1O[C@@H](O[C@@H]2[C@@H](O)[C@H](OCCc3ccc(O)c(O)c3)O[C@H](CO)[C@H]2OC(=O)/C=C/c2ccc(O)c(O)c2)[C@H](O)[C@H](O)[C@H]1O | x | -2 | 98* | 5
Cc1ccc(NC(=O)Nc2ccc3c(c2)nnn3C)cc1C | 4 | 0 | -1 | -2
Cc1ccc(S(=O)(=O)c2ccc([N+](=O)[O-])cn2)cc1 | 10 | 14 | 89* | -23
Cc1[nH]nc(-c2ccc(O)cc2O)c1-c1ccc(Cl)cc1 | 10 | 6 | 82* | -13
O=C(NCCCn1ccnc1)C1CCCN(S(=O)(=O)c2ccc(F)cc2)C1 (stereo not given) | 21 | -1 | 0 | 3
CC(=O)ON=C1C=CC(=C(C#N)c2ccccc2)C=C1 | x | x | x | -3
COc1cc(/C=C(\C#N)C(=O)NCC2CCCO2)ccc1OCC(N)=O (stereo not given) | 26 | -1 | 95* | 3
O=C(CSc1nc2ccccc2c(=O)[nH]1)N1CCN(S(=O)(=O)c2ccccc2)CC1 | -5 | 0 | 0 | 56*
O=C1CSC(c2ccccn2)N1c1ccc2ccccc2c1 (stereo not given) | 5 | -1 | 68 | -2
CCn1c(N)c(C(=O)NC2CCCCC2)sc1=S | -5 | 0 | 98* | -2

Assay outcomes: PubChem BioAssay, several laboratories
